# From PubChem BioAssay
# A selection: hits, their analogues and other compounds. The true share with any hit is near 15%.
# Pf growth 48h: inhibits P. falciparum growth in the first generation, 48 h | P. falciparum luciferase growth in erythrocytes, 48 h | 5.9% of 310,000 active | AID 504832 | Potency, µM (top dose mostly 28.7 µM), for the others: top-dose activity change, negative = inhibition, most hits filed as inhibitors; further: potency means the concentration at half of the fitted maximal effect; on the % scale 0 is the no-effect control and ±100 the full control effect
#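 Luminescence readout; reporter = integrated firefly luciferase in P. falciparum. RBC culture at 2% hematocrit, 0.1% parasitemia final, 37 C/5% CO2; decreased signal taken as growth inhibition.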
# HCMV inh: inhibitors of human cytomegalovirus; HFF cells, HCMV-luciferase reporter, 72 h; stronger effect = lower value; activity change, negative = inhibition, % at 57.5 µM; 4.5% of 410,000 active; in the data active means activity change below about -60%; inconclusive means no clear call, values can overlap the other calls; inactive means above about -39%; further: on the % scale 0 is the no-effect control and ±100 the full control effect
#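 Human foreskin fibroblasts infected with luciferase-reporter HCMV at MOI 1 PFU/cell, compounds at two doses. Luciferase measured 72 h post infection; normalized to buffer-only basal and Salinomycin (10uM) controls.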
# HCV inhibitor: inhibitors of hepatitis C virus infection | Potency, µM (titrated, usually from 41.8 µM), without a hit: at the highest dose activity change, negative = inhibition, usual class: inhibitors | Huh7.5.1 HCVcc-Cre infection, luciferase reporter, 44 h | 3.4% of 340,000 active | AID 651820; further: potency means the concentration at half of the fitted maximal effect; on the % scale 0 is the no-effect control and ±100 the full control effect
#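 Cells seeded at 1,000/well and cultured 4 h, then compounds added followed by HCVcc-Cre virus (~0.5 moi). After 44 h further culture, luciferase substrate was added, plates held 15 min at room temperature, and luminescence read for 15 sec.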
# SARS PLP yeast: blocks SARS-CoV papain-like protease in a yeast assay; S. cerevisiae expressing SARS-CoV PLpro, growth rescue; Potency, µM (titrated, usually from 32.9 µM), without a hit: at the highest dose activity, positive = growth rescue, hits mostly activators; 0.19% of 330,000 active; AID 485353; calls by dose curve; further: potency means the concentration at half of the fitted maximal effect; 0% is about no effect; nearly all actives have a fitted effect of over 55% in size
# Sm TGR block: S. mansoni TGR enzyme inhibition | Q962Y6 | purified TGR, DTNB reduction, TNB absorbance 405 nm | Potency, µM (titrated, usually from 114 µM), for the others: at the highest dose activity change, negative = inhibition, hits mostly inhibitors | 3% of 360,000 active | AID 485364; further: potency means the concentration at half of the fitted maximal effect; on the % scale 0 is the no-effect control and ±100 the full control effect; nearly all actives have a fitted effect of over 60% in size
#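 First, TGR (20 nM dispensed) and NADPH were mixed with compound. Second, a 15 min room-temperature incubation followed. Third, further NADPH and then DTNB were added to start the reaction. Finally, TNB absorbance was monitored kinetically.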
# Pf growth 96h: P. falciparum growth inhibition at 96 hour, primary screen for plastid delayed-death inhibitors; P. falciparum luciferase reporter growth, 96 h; Potency, µM (doses to about 28.7 µM), for inactives: at the highest dose activity change, negative = inhibition, actives largely listed as inhibitors; 6.9% of 320,000 active; AID 504834; further: potency means the concentration at half of the fitted maximal effect; on the % scale 0 is the no-effect control and ±100 the full control effect
#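 Luminescence readout: decreased luciferase signal marks inhibited growth of reporter-expressing P. falciparum in infected red cells (2% hematocrit, 0.05% parasitemia final), exposed to compound two generations (96 h, 37 C, 5% CO2).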
# * marks the source's active call; other numbers are inactive results; ? = inconclusive; nt = no result given; [ ] = dose if it differs, or a comment. Unless noted, the call rests on the fitted dose curve; in most records, active means well fitted curve in the direction sought with a large enough effect; inconclusive means small, poorly fitted or top-dose-only effect, or another doubt; inactive means no such curve, though single readings can be large; an effect the other way counts as inactive or inconclusive.
SMILES,Pf growth 48h,HCMV inh,HCV inhibitor,SARS PLP yeast,Sm TGR block,Pf growth 96h
O=C(N/N=C/c1ccccc1Cl)c1[nH]c2ccc(Br)cc2c1-c1ccccc1,4.0%,-17.7,3.98µM*,15.3%,-9.7%,?
Cc1ccc2c(c1)[C@H]1[C@H](CO2)[C@H](c2ccccc2)[C@]2(C)C(=O)Nc3ccccc3C(=O)N12,nt,-76.4*,-18.9%,3.5%,nt,nt
C/C(CC(=O)N1CCCC1)=N\NC(=O)c1cc2ccccc2cc1O,?,?,-11.7%,8.9%,?,-24.5%
[O-][n+]1onc2c1CCc1c-2nn(-c2ccccc2Cl)[n+]1[O-],?,-99.7*,-1.7%,-7.1%,-1.8%,?
Cc1cscc1-c1nc(NCC2CC2)nc2ccsc12,nt,91.5,nt,nt,nt,nt
O=C1OCC=C1NNC(=O)c1cccnc1,11.3%,-35.1,18.1%,3.6%,39.8µM*,?
Cc1ccccc1C(=O)Nc1nnc(SCc2cc(=O)n3ccccc3n2)s1,nt,-35.7,nt,nt,6.1%,nt
CCN(CC(=O)Nc1ccc(NC(C)=O)cc1)C(=O)c1cc(-c2ccccc2)nn1-c1ccccc1,?,-22.9,-24.6%,0.5%,-0.5%,?
COc1ccc(-c2nc(CS(=O)CC(=O)NCc3ccc(C)cc3)c(C)o2)cc1OC (configuration not stated),-12.2%,nt,-21.8%,-0.1%,39.8µM*,10.7%
Cc1ccccc1NC1=C/C(=N\S(=O)(=O)c2cccs2)c2ccccc2C1=O,0.0928µM*,-106.2*,3.55µM*,-28.4%,?,nt
COc1cc(/C=N/Nc2nc3ccccc3s2)cc([N+](=O)[O-])c1O,-1.4%,6.6,-1.0%,0.5%,-4.5%,-1.1%
CCOC(=O)c1cnc2c(C)c(Cl)ccc2c1Nc1ccc(N2CCOCC2)cc1,nt,3.3,nt,nt,6.0%,nt
COCCCN1CC(=O)N2C(c3cccc(C)c3)c3[nH]c4ccccc4c3C[C@H]2C1=O (some centres not stated),9.28µM*,91.9,15.9%,1.2%,4.0%,?
NC(=O)C1CCCN(Cc2ccc3ccccc3c2)C1 (configuration not stated),?,-9.3,5.8%,3.8%,-2.4%,2.62µM*
Cc1ccc(N(CC(=O)N/N=C/c2ccco2)S(=O)(=O)c2ccccc2)cc1,?,?,12.3%,1.1%,25.1µM*,?
CCOC(=O)Cn1c(-c2cccnc2)nc(-c2ccccc2)c1-c1ccccc1,4.15µM*,?,-17.7%,-0.3%,-3.6%,2.33µM*
O=C(c1ccc(S(=O)(=O)N2CCCC2)cc1)N1CCN(Cc2ccc3c(c2)OCO3)CC1,?,-24.2,-16.5%,2.5%,5.2%,nt
CC1CCCCC1NC(=S)Nc1ccc(SC(F)F)cc1 (configuration not stated),-77.0%,-99.9*,11.2µM*,-27.6%,-3.0%,nt
CC1CCN(c2nc3ccccc3nc2C(F)(F)F)CC1,nt,12.6,nt,nt,-5.6%,nt
CC(C)(C)OC(=O)NCCCC[C@@H](C(=O)NCCCCCCCCCCC(=O)N1CCN(C(=O)OC(C)(C)C)CC1)n1cc(CCO)nn1,1.85µM*,-21.2,?,6.2%,-7.2%,2.62µM*
O=C(Nc1ccc(S(=O)(=O)N2CCOCC2)cc1)c1ccc(Cl)cc1,?,16.9,?,-2.4%,-13.9%,?
COc1ccc(CCCNC(=O)C2(C)Cc3c(-c4ccc(C(N)=O)cc4)ccnc3O2)cc1 (configuration not stated),nt,-12.9,nt,nt,nt,nt
O=C(COC(=O)c1ccc[nH]c1=O)NC1CCCc2ccccc21 (configuration not stated),2.8%,-15.8,8.6%,0.2%,8.3%,66.1%
CC(C)(C)c1ccc(C(=O)NNC(=O)CNC(=O)c2cccs2)cc1,nt,34.8,9.1%,-1.5%,nt,nt
Cc1cccc(NC(=O)COC(=O)c2ccc(S(=O)(=O)N3CCCCCC3)cc2)c1,?,-99.2*,13.8%,-2.1%,-3.7%,11.0%
COC(=O)c1ccc(/C=N/OCC(=O)NCc2ccc(F)cc2)cc1,-2.1%,-37.5,?,-9.8%,0.7%,-3.1%
CC(C)Sc1nc2c(c(=O)[nH]c(=O)n2C)n1Cc1ccc(Cl)cc1,?,8.2,?,10.4%,-26.6%,13.1µM*
